According to PubChem BioAssay (NCI):
The panel holds about 83,000 compounds, 20% with a hit somewhere; the sample as a whole holds those more often.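 Growth was measured after 48 h exposure to one concentration of compound in 96-well plates. Values under 10 count as active.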 Unmarked numbers belong to inactive results. The source made the active and inactive calls.

Tests used:
Assay in all cases: NCI-60 one-dose screen, 48 h (100 = growth as untreated, 0 = no growth, -100 = all killed)
Details in all cases: 10 µM unless noted
[1] = test system: HCT-15 colon
[2] = test system: HT29 colon
[3] = test system: SNB-75 CNS
[4] = test system: SNB-19 CNS
[5] = test system: U251 CNS
[6] = test system: PC-3 prostate
[7] = test system: SK-MEL-5 melanoma
[8] = test system: UACC-62 melanoma
[9] = test system: LOX IMVI melanoma
[10] = test system: SK-MEL-28 melanoma

SMILES | growth [1] | growth [2] | growth [3] | growth [4] | growth [5] | growth [6] | growth [7] | growth [8] | growth [9] | growth [10]
COc1ccc(NC(=O)/C=C(C)/C=C/C=C(C)/C=C/C2=C(C)CCCC2(C)C)cc1 | 72.5% | 72.4% | 66.3% | 110% | 26.3% | 63.1% | 110% | 77.4% | 68.4% | 105%
O=C(c1ccccc1)c1ccccc1-c1ccccc1 | 17.8% | -25.8% (active) | 3.14% (active) | 34.7% | 25.4% | 41.4% | 25% | 34.5% | – | 50.1%
Cc1ncc(C(=O)Nc2ccc(CN3CCN(C)CC3)c(C(F)(F)F)c2)cc1C#Cc1cnc(NC2CC2)c2ncccc12 | -91.9% (active) | -80.7% (active) | -96.5% (active) | -97.2% (active) | -95% (active) | -66.9% (active) | -98.5% (active) | -62.8% (active) | -81% (active) | -91.5% (active)
N#Cc1ccc(OCc2nc(N)nc(N)c2-c2ccc(Cl)c(Cl)c2)cc1 | 20.9% | 10.8% | 65.6% | 38.2% | 20.5% | 18.9% | 23.4% | 12.2% | 11.1% | 54.4%
CCCCCCCCCCCCCCCC[n+]1cccc(C#N)c1 | 13.1% | 27.1% | 74.8% | 26.4% | 29.7% | 25.1% | 58.3% | 83.9% | 12.4% | 83%
CCCCCCCCCC[N+](C)(C)N | 101% | 85.4% | 78.9% | 87.2% | 91.8% | 62.4% | 96.7% | 106% | – | 110%
C/C=C(/C)C(=O)OC1C=C(CO)C(=O)C(OC(=O)C(C)(O)C(C)Cl)C1C(C)C (centres undefined) | -20.7% (active) | -32.5% (active) | 20% | -1.69% (active) | -50% (active) | -24.8% (active) | -93% (active) | -77% (active) | -75.4% (active) | -48.9% (active)
CCCCCCCCCC[N+](C)(C)C | 39.3% | 8.24% (active) | -22.8% (active) | 13.4% | -75.4% (active) | -49% (active) | -13.6% (active) | 28.5% | -78.4% (active) | 51.8%
CCCC(=O)Nc1ccccc1C(=O)O | 95.4% | 96.6% | 89.4% | 106% | 89.7% | 103% | 99% | 105% | 92.5% | 107%
O=C(CCl)NC1c2ccccc2Oc2ccccc21 | 50.8% | 80.5% | 74.5% | 94.3% | 47.7% | 80.7% | 73.8% | 68.1% | -1.57% (active) | 92%
CCOP1(=O)CC(C)=C(Cl)C(P(=O)(O)O)C1 (centres undefined) | 98.3% | 104% | 82.4% | 106% | 99.7% | 95.6% | 109% | 95.5% | 94.1% | 93.7%
Cn1c2ccccc2c2ccccc21 | 107% | 104% | 85.5% | 98.3% | 96.5% | 105% | 105% | 101% | 95.8% | 102%
CC(Br)c1nc2ccccc2cc1C(N)=O (centres undefined) | 98.9% | 105% | 88.3% | 105% | 97.9% | 103% | 104% | 93.7% | 85.6% | 107%
CCn1cnc(C[C@H](NC(=O)[C@@H](NC(=O)Nc2cc(C(F)(F)F)cc(C(F)(F)F)c2)C(C)C)C(=O)OC)c1 | -78.6% [100 µM] (active) | -81% [100 µM] (active) | -100% [100 µM] (active) | -90.8% [100 µM] (active) | -94.3% [100 µM] (active) | -91.8% [100 µM] (active) | -98% [100 µM] (active) | -94.6% [100 µM] (active) | -86% [100 µM] (active) | -96% [100 µM] (active)
Cc1nc2ccccc2c(=O)n1-c1cccc(OCc2cn(-c3cccc(O)c3)nn2)c1 | 107% | 96.8% | 88.4% | 91.2% | 98.2% | 87.6% | 87% | 81.1% | 94.6% | 103%
CCOC(=O)/C(C#N)=C(/CC)OCC | 109% | 103% | 90.8% | 106% | 103% | 93.6% | 110% | 110% | – | 106%
COc1ccc(OC)c(Cn2cc3c(c2)-c2oncc2CC3)c1 | 31.1% | 22.3% | -1.67% (active) | 50.6% | 37.8% | 45.5% | 20% | 53% | 35.4% | 50.1%
O=C(O)COc1ccc([N+](=O)[O-])cc1Cl | 94.1% | 113% | 94.3% | 107% | 96.5% | 97.6% | 106% | 111% | 100% | 104%
CC(=O)/C(=C/c1ccc(-c2ccccc2)cc1)C(=O)c1ccccc1 | 66.9% | 70.2% | 79.7% | 82.3% | 61% | 63.1% | 87.3% | 80.5% | – | 96.2%
COc1ccc(Cn2cc3c(c2-c2ccccc2)CCc2cnoc2-3)cc1N | 20% | 10.5% | 29.1% | 44.5% | 24.8% | 23.7% | 8.52% (active) | 42.4% | 31.4% | 63.6%
CCc1c(C)c2ccc(OCC(=O)N=Nc3c(O)[nH]c4ccccc34)c(C)c2oc1=O | -15% (active) | -38.6% (active) | 30.7% | 19.2% | -70.8% (active) | -9.58% (active) | 34.2% | 22.8% | – | 64.8%
CC(C)(C)C(=O)CCCCCCCC/C=C/CCCC(O)c1ccco1 (centres undefined) | 118% | 107% | 101% | 109% | 105% | 102% | 107% | 95.2% | 102% | 106%
O=C(Nc1ccc(Cl)c(Cl)c1)O/N=C\c1c(Cl)ccc([N+](=O)[O-])c1Cl | -3.17% (active) | -73% (active) | 16.9% | 49.5% | 3.06% (active) | -8.42% (active) | 48.3% | -63.5% (active) | -82.1% (active) | -12.3% (active)
Cc1nc2c(nnn2-c2ccccc2)c2nc(-c3ccccc3)oc(=O)c12 | 101% | 113% | 99.1% | 104% | 110% | 105% | 104% | 97.2% | 98.3% | 104%
N#Cc1ccc(NC2c3ccccc3CC2O)cc1 (centres undefined) | 101% | 110% | 91.5% | 109% | 113% | 98.8% | 102% | 99.1% | – | 109%
Clc1ccc(I)c2ccccc12 | 96.4% | 111% | 96.5% | 110% | 96.3% | 102% | 109% | 111% | 59.4% | 114%
